# Hit rate of the full screen: of about 4,600 compounds, about 2,900 (63%) were called active. The set was probably picked from earlier hits. These entries were drawn from the full list. A number with no mark means an inactive call.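 How the source made its calls: active means inhibition of yeast growth at or above a set limit in either of two replicates at 10 µM; inactive means the rest.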
# Assay: growth inhibitors of wild-type TIM10 yeast, confirmation, counter-screen for tim10-1 synthetic lethality project, single concentration, luminescence, S. cerevisiae (AID 463215);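 further: isogenic wild-type TIM10 control yeast grown in succinate dextrose medium; this counterscreen used the strain with wild-type TIM10; 0% = yeast with DMSO and 100% = medium wells lacking yeast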
# Conditions: S. cerevisiae tim10 strain growth, BacTiter-Glo luminescence, 24 h; at 10 µM; active compounds read high
row,Compound,inhibition
1,N/C(Cc1ccc([N+](=O)[O-])cc1)=N\OC(=O)COc1ccc2ccccc2c1,51% (active)
2,Cc1ccc(-c2cn3cc(C)ccc3n2)cc1,67% (active)
3,N/C(=N\OC(=O)CCc1ccccc1)c1ccc(Cl)cc1,57.2% (active)
4,O=C(Oc1c(-c2ccco2)oc2ccccc2c1=O)c1cccnc1,48% (active)
5,O=c1oc2ccccc2cc1-c1csc(Nc2ccc(O)cc2)n1,39.9% (active)
6,CNC(=O)/C(C#N)=C/c1c(F)cccc1Cl,40.6% (active)
7,COC(=O)c1c(NC(=O)CSc2nncs2)sc2c1CCCCC2,25.7%
8,COc1cc(NC(=O)c2cccs2)ccc1NC(=O)c1ccccc1Cl,5.7%
9,COc1ccc(O)c(C(=O)c2cnc3c(c2)c(-c2ccc(F)cc2)c(C#N)c(=O)n3C)c1,3.75%
10,S=C(NCCCc1ccccc1)Nc1ccc(Br)cc1,31.7%
11,CC(/C=N/NC(=O)c1cc(-c2ccc3ccccc3c2)n[nH]1)=C\c1ccco1,42.5% (active)
12,COc1ccc(OC)c2sc(NC(=O)C3COc4ccccc4O3)nc12 (centres undefined),34.8% (active)
13,O=c1nc2s/c(=C\c3ccco3)c(=O)n2nc1Cc1ccccc1,56.5% (active)
14,Cc1cc(Nc2ccccc2)n(C(=O)c2ccc(N)cc2)n1,57.5% (active)
15,Fc1ccccc1/C=C1\CCCC2=C1Nc1ncnn1C2c1ccccc1F (centres undefined),26.4%
16,CCc1cccc(CC)c1NC(=S)NCc1ccc2[nH]c(C)cc2c1,52.9% (active)
17,COc1ccc(N2C(=O)CC(Sc3n[nH]c(-c4ccc(C)cc4)n3)C2=O)cc1 (centres undefined),13.8%

row,Compound,inhibition
1,COc1ccc(NC(=O)/C(Cl)=C(/Cl)S(=O)Cc2ccc(C)cc2)cn1 (centres undefined),88% (active)
2,O=C1NC(=O)C2C1C(c1ccc([N+](=O)[O-])cc1)=NN2Cc1ccccc1 (centres undefined),4.5%
3,Cc1[nH]c(=O)c(C(=O)/C=C/c2ccccc2)c2c1CCCC2,38.8% (active)
4,CN(C)CCCN(C(=O)c1ccc(S(=O)(=O)N2CCCc3ccccc32)cc1)c1nc2ccc(F)cc2s1,41.4% (active)
5,CC(C)Oc1c(Br)cc(Br)cc1/C=N/NC(N)=S,23.6%
6,C=CCNC(=O)c1ccc2c3n(nc2c1)-c1ccc(C)cc1CO3,45.5% (active)
7,O=C(ON=C1CCN(S(=O)(=O)c2ccccc2)CC1)c1ccc(Cl)cc1,62.2% (active)
8,C=CS(=O)c1sc(Cl)c(N2CCOCC2)c1[N+](=O)[O-] (centres undefined),87.5% (active)
9,CC(=O)Cc1nsc(NC(=O)c2ccc(Cl)cc2Cl)n1,17.2%
10,O=C1C=CC(=O)N1c1ccc(N2CCCCC2)cc1,85.4% (active)
11,N#CC1(C#N)C(C(=O)C23CC4CC(CC(C4)C2)C3)C12CCOCC2 (centres undefined),26.6%
12,O=C(NCc1ccco1)c1cc2sccc2n1Cc1ccc(F)cc1,23.6%
13,Cc1nn2c(c1-c1ccccc1)N=C(c1ccco1)CC2c1ccccc1 (centres undefined),-19.4%
14,Cc1cc(C)cc(NC(=S)NCCc2c[nH]c3ccccc23)c1,-10.2%
15,Cc1onc(NC(=O)c2ccc([N+](=O)[O-])o2)c1Br,53.8% (active)
16,O=Cc1c(N2CCN(c3cccc(Cl)c3)CC2)nc2ccccn2c1=O,17.8%
17,Cc1cc(C)n(CC(O)CN(c2ccccc2)S(=O)(=O)c2ccc3ccccc3c2)n1 (centres undefined),2.2%

# From PubChem BioAssay AID463215 (Sanford-Burnham Center for Chemical Genomics, 2010)
